From PubChem BioAssay AID2235 (The Scripps Research Institute Molecular Screening Center, 2010)
The campaign covered roughly 320,000 compounds. About 2,800 (0.88%) were called active.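 How the source made its calls: active means inhibition above the mean inhibition of all tested compounds plus 3 SD, computed separately for each screening campaign (cut at about 15% in these data); inactive means the rest.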 Only a selection was taken, and actives are over-represented in it overall.

These molecules were tested against Serine/threonine-protein phosphatase PP1-alpha catalytic subunit (Homo sapiens) (UniProt P62136) (assay: inhibition of human PP1 catalytic subunit – biochemical, fluorescence, OMFP substrate, single point, counter-screen for PP5 inhibitor project, primary screen (AID 2235)). Details: purified PP1alpha, at 6.7 µM, stronger effect = higher value.
Serine/threonine-protein phosphatase PP1-alpha catalytic subunit (Homo sapiens), sequence (P62136 whole entry, looked up): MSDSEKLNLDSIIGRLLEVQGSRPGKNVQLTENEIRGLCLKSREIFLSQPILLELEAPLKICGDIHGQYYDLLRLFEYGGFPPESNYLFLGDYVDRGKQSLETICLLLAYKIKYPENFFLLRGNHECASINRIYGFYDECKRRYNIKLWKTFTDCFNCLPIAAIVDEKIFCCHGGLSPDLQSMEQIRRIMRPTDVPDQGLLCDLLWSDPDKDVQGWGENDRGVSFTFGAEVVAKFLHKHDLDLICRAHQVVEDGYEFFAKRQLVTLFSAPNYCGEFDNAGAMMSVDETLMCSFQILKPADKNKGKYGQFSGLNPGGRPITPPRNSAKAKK

Row | Structure (SMILES) | inhibition
1 | O=C(NNC(=O)c1cc2c(s1)CCCC2)c1ccccc1 | -3.37% (inactive)
2 | Cc1cc(C)c(S(=O)(=O)NCCCN2CCOCC2)cc1Br | -3.53% (inactive)
3 | CC(=O)Nc1ccc(C(=O)Nc2nc(-c3cc(C)n(Cc4ccccc4)c3C)cs2)cc1 | 3.86% (inactive)
4 | CC(C)n1ncc2c(C(=O)NCc3ccccc3CN(C)C)cc(C3CC3)nc21 | 3.23% (inactive)
5 | C/C(=N\NC(=O)CC(C)C)c1c(C(F)(F)F)[nH]n(-c2nc3ccccc3s2)c1=O | 4.43% (inactive)
6 | O=C(COC(=O)Cc1ccccc1F)NNC(=O)c1ccc(Cl)cc1 | -4.59% (inactive)
7 | COc1ccc2nc(NC(=O)c3ccc(Br)s3)sc2c1 | 3.31% (inactive)
8 | Cc1ccc(NC(=O)Nc2cccc(C(F)(F)F)c2)nc1 | 2.27% (inactive)
9 | Cc1ccc(OCC(=O)N2CCN(S(=O)(=O)c3ccc(Cl)s3)CC2)cc1C | 2.28% (inactive)
10 | COc1ccc(CCNC(=O)C2CC3Cn4c(nc5cc(C)c(C)cc54)C3N2C)cc1 (stereo not drawn) | -2.39% (inactive)
11 | Cc1ccc(S(=O)(=O)CCC(=O)OCc2ccccc2)cc1 | -6.27% (inactive)
12 | O=C(c1ccccc1)N1N=C(c2ccccc2O)CC1c1ccc(Br)cc1 (stereo not drawn) | 6.46% (inactive)
13 | COc1ccc(C2CC(c3cccs3)=NN2C(=O)CCC(=O)O)cc1OC (stereo not drawn) | 0.57% (inactive)
14 | COc1ccc(-c2ocnc2C(=O)Nc2ccc3c(c2)CCC3)cc1 | -2.76% (inactive)
15 | CCn1cc(C(=O)NC2CCCCCC2)c(=O)c2cc(S(=O)(=O)N3CCCCC3)ccc21 | -1.18% (inactive)
16 | O=C(OCC1O[C@@H](OC(=O)c2cc(O)c(O)c(O)c2)[C@@H](OC(=O)c2cc(O)c(O)c(O)c2)[C@@H](OC(=O)c2cc(O)c(O)c(O)c2)[C@@H]1OC(=O)c1cc(O)c(O)c(O)c1)c1cc(O)c(O)c(O)c1 (stereo partly drawn) | 82.4% (active)
17 | CCNS(=O)(=O)c1ccc(NC(=O)Nc2cccc(C(F)(F)F)c2)cc1 | 34.2% (active)
18 | Cc1ccc(-c2cnc(NC(=O)CCC(=O)N(C)Cc3ccccc3)n2C)cc1 | -3.93% (inactive)
19 | CC(C)(C)OC(=O)N1CCC(NC(=O)c2[nH]cnc2C(=O)N[C@@H](Cc2ccccc2)C(=O)OCc2ccccc2)CC1 | 5.67% (inactive)
20 | CCOC(=O)c1nn(-c2cccc(C)c2)cc1C(=O)c1ccccc1 | 1.33% (inactive)
21 | CCOc1ccc(-n2c(SCC(=O)Nc3ccc(OC)cc3)nc3sc4c(c3c2=O)CCN(C)C4)cc1 | 11.8% (inactive)
22 | CC(C)n1ncc2c(C(=O)Nc3ccc(CC#N)cc3)cc(C3CC3)nc21 | 0.77% (inactive)

Row | Structure (SMILES) | inhibition
23 | O=C(O)c1cc([N+](=O)[O-])c(Nc2cccc3ccccc23)c([N+](=O)[O-])c1 | 3.7% (inactive)
24 | Cc1ccc(C(=O)NNC(=O)c2cc3cc4ccccc4nc3s2)cc1 | 15.8% (active)
25 | OCCC1CN(Cc2ccc(Oc3ncccn3)cc2)CCN1CCc1ccccc1 (stereo not drawn) | -2.28% (inactive)
26 | COc1ccc(OC(C)C(=O)Nc2cccnc2)cc1 (stereo not drawn) | 3% (inactive)
27 | CCN(CC(=O)Nc1ccc(NC(C)=O)cc1)C(=O)CSC(=S)N1CCCC1 | -1.09% (inactive)
28 | O=C(NCCc1ccccc1)C1CCC(Cn2c(=O)c3ccccc3n(Cc3cccnc3)c2=O)CC1 (stereo not drawn) | -0.9% (inactive)
29 | CC(C)OC(=O)c1cc(NC(=O)C2C3CCC(O3)C2C(=O)O)cc(C(=O)OC(C)C)c1 (stereo not drawn) | 48.8% (active)
30 | COc1ccc2c(c1)c(C(=O)N/N=C/c1cccs1)c(C)n2C | -3.65% (inactive)
31 | O=C(O)c1ccccc1OCc1ccccc1Cl | -3.14% (inactive)
32 | CC(=O)c1cccc(NC(=O)COc2ccc(S(=O)(=O)N3CCOCC3)cc2)c1 | -2.4% (inactive)
33 | Cc1noc(C)c1S(=O)(=O)NCCc1ccc(S(N)(=O)=O)cc1 | -1.43% (inactive)
34 | CC1CCCCN1C(=O)Cn1c(=O)oc2cc(S(=O)(=O)N3CCCCC3)ccc21 (stereo not drawn) | 5.73% (inactive)
35 | COc1cnc(-c2ccccn2)nc1Oc1ccc(C(C)(C)C)cc1 | 57.9% (active)
36 | COc1ccccc1C(=O)NC(=O)COC(=O)C1CC1 | -1.39% (inactive)
37 | CC(NCc1ccccc1OC1CCCC1)c1ccccc1 (stereo not drawn) | -3.47% (inactive)
38 | Fc1ccc(/C=N/n2c(COc3ccccc3)n[nH]c2=S)cc1 | 1.88% (inactive)
39 | CCOC(=O)c1c(Cc2ccc(Cl)cc2)c[nH]c1C | 0.15% (inactive)
40 | OC(CNCCc1ccc(Cl)cc1Cl)COc1ccccc1 (stereo not drawn) | 10.6% (inactive)
41 | CCN(CC(=O)Nc1cc(Cl)ccc1C)C(=O)CN1C(=O)NC2(CCCC2)C1=O | 0.75% (inactive)
42 | CCC(C)N(C(=O)CSc1nnnn1-c1ccccc1OC)C1CCS(=O)(=O)C1 (stereo not drawn) | -1.76% (inactive)
43 | O=C(O)C(c1ccccc1)N1C(=O)/C(=C\c2ccc(-c3cccc(Cl)c3)o2)SC1=S (stereo not drawn) | 18.4% (active)
44 | Cc1cccc2cc(CN(Cc3cccs3)C(=S)NCc3ccco3)c(=O)[nH]c12 | 16.9% (active)

Row | Structure (SMILES) | inhibition
45 | COc1ccc(CN2CCN(Cc3ccc(OC)c(OC)c3OC)CC2)cc1 | -0.69% (inactive)
46 | C=CCn1c(SCc2ccc(C(=O)NCCO)cc2)nc2ccccc2c1=O | 2.26% (inactive)
47 | CCCCN(CCCC)CCC(O)c1cc2c(Cl)cc(Cl)cc2c2cc(C(F)(F)F)ccc12 (stereo not drawn) | 17% (active)
48 | CCCCNCc1ccc(SC)cc1 | -2.43% (inactive)
49 | Cc1cc(Nc2ccccc2)n(C(=O)c2ccc(N)cc2)n1 | 22.3% (active)
50 | Cn1cnc(C(F)(F)F)c1-c1ccc([N+](=O)[O-])cc1 | -0.23% (inactive)
51 | O=C(CN1CCc2ccccc21)NC(c1ccccc1)c1ccccc1 | 17.5% (active)
52 | O=C(/C=C/c1ccc(F)cc1)NC(=S)NNC(=O)c1cccnc1 | 24.8% (active)
53 | Cc1ccc(C2=N/C(=C\c3ccc(OS(=O)(=O)c4ccc(C)cc4)cc3)C(=O)O2)cc1 | 0.93% (inactive)
54 | Cc1cc(N2C(=O)C(O)=C(C(=O)c3ccc(C)o3)C2c2ccc(OCc3ccccc3)cc2)no1 (stereo not drawn) | 26.8% (active)
55 | Cc1nccc(-c2ccc(-n3c(C)ccc3C)cc2)n1 | -1.67% (inactive)
56 | C#CCOCCOCCOCCNc1nc(N2CCN(C(=O)CCCCCCCCCCNC(=O)[C@H]([C@@H](C)CC)n3cc(CCCCN=C(N)N)nn3)CC2)nc(N2CCN(C(=O)CCCCCCCCCCNC(=O)[C@H](CO)n3cc(CCCSC)nn3)CC2)n1 | 53.8% (active)
57 | COc1cccc(C2Nc3cccc4cccc(c34)N2)c1 | 3.61% (inactive)
58 | C=CCn1c(N)cc(=O)nc1SCC(=O)Nc1cccc2ccccc12 | 2.61% (inactive)
59 | Oc1ccccc1C1=NN(c2ccccc2)C(c2ccccc2)C1 (stereo not drawn) | 0.4% (inactive)
60 | O=C(Nc1ccc2ccccc2c1)Nc1ccc2snnc2c1 | 13.3% (inactive)
61 | Nc1ccc2nc3c(=O)[nH]c(=S)[nH]c3nc2c1 | 41.9% (active)
62 | c1ccc(-c2cc(-c3nnc4sc(-c5ccccn5)nn34)[nH]n2)cc1 | 14% (inactive)
63 | Cc1cccc2cc(CN(C(=O)c3cccs3)c3ccccc3)c(=O)[nH]c12 | 1.24% (inactive)
64 | COc1cc(S(=O)(=O)N2CCOCC2)ccc1NC(=O)COc1ccc(N(C)S(=O)(=O)c2ccc(C)cc2)cc1 | 5.5% (inactive)
65 | O=C(Nc1nnc(CCOCCOCCc2nnc(NC(=O)c3ccco3)s2)s1)c1ccco1 | -2.12% (inactive)
66 | CCOc1cc(C)ccc1OCc1nnc(SCC(=O)Nc2cccc(C(=O)O)c2)n1-c1ccccc1 | -6.28% (inactive)

Row | Structure (SMILES) | inhibition
67 | O=C(NCc1ccccc1)C(c1cccnc1)N(C(=O)c1csnn1)c1ccc(F)cc1 (stereo not drawn) | 8.74% (inactive)
68 | CCc1ccc(-c2nn(-c3ccccc3C)cc2C(=O)N2CCN(C3CCS(=O)(=O)C3)CC2)cc1 (stereo not drawn) | -1.65% (inactive)
69 | CCC(=O)N1CCN=C1SCc1ccc(F)cc1 | -1.6% (inactive)
70 | CCOC(=O)c1c(S(=O)(=O)Nc2ccc(CN3CCC(C)CC3)cc2)c(C)n(C)c1C | 2.36% (inactive)
71 | Cn1c(=N)n(CC(O)c2ccccc2)c2ccccc21 (stereo not drawn) | -1.18% (inactive)
72 | CCOc1ccc(C(=O)Nc2ccc(S(=O)(=O)NCC3CCCO3)cc2)cc1OCC (stereo not drawn) | -1.6% (inactive)
73 | CCc1ccc(Nc2n[n+](-c3ccccc3)c(-c3cccc(Cl)c3Cl)s2)cc1 | 14.2% (inactive)
74 | O=C1OC(c2ccc(Cl)cc2)=N/C1=C\c1cccnc1 | -0.8% (inactive)
75 | Cc1nc2c(C(=O)NCc3ccc4c(c3)OCO4)c[nH]n2c(=O)c1Cc1ccccc1F | 42.6% (active)
76 | CC(=O)Oc1ccccc1C1=NN(C(C)=O)C(c2ccccc2)C1 (stereo not drawn) | -2.36% (inactive)
77 | COc1cccc(NC(=O)Cn2c3ccccc3c3nc4n(c(=O)c32)CCS4)c1 | -2.19% (inactive)
78 | Cc1ccc2cc(CCNC(=O)c3ccc4c(c3)OCO4)c(=O)[nH]c2c1 | 0.9% (inactive)
79 | N#CC1=C(N)Oc2c(sc3ccccc23)C1c1ccco1 (stereo not drawn) | 15.7% (active)
80 | Cc1ccc(-c2cc(C(=O)NCc3cn(C)nc3C)c3cc(Br)ccc3n2)cc1 | 15.4% (active)
81 | CCOC(=O)C1=C(CCc2ccccc2)NC(=O)NC1c1ccc2ccccc2c1 (stereo not drawn) | 9.37% (inactive)
82 | Cc1nc2cc(NC(=O)NCc3ccccc3)ccc2o1 | -6.2% (inactive)
83 | Cc1ccc([C@@H]2CC=C(C(=O)O)[C@H](c3cccc(Cl)c3)N2S(=O)(=O)c2ccc(C)cc2)cc1 | 5.69% (inactive)
84 | CCOC(=O)c1ccc[n+](CC(=O)Nc2ccccc2OC(F)F)c1 | -3.16% (inactive)
85 | CC1=NN(c2ccccc2)C(=O)C1C(=O)c1ccc([N+](=O)[O-])cc1 (stereo not drawn) | -1.75% (inactive)
86 | Cc1onc(-c2ccccc2Cl)c1C(=O)N(Cc1ccc(N(C)C)cc1)C(C)C | 0.01% (inactive)
87 | COc1cc(OC)c(/C=N/NC(=O)c2ccc([N+](=O)[O-])cc2)cc1Br | -0.65% (inactive)
88 | O=c1cc(O)nc(SCc2ccccc2Cl)[nH]1 | 3.47% (inactive)
